From PubChem BioAssay AID488922 (Johns Hopkins Ion Channel Center, 2010)
Hit rate of the full screen: of about 310,000 compounds, about 3,800 (1.2%) were called active. The sample holds actives, similar compounds and a random draw of the others, so the mix is not that of the screen.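 How the source made its calls: active means ratio B-score over 3 SD below the library mean, with starting fluorescence within 5 SD of its mean; inactive means the rest, inconclusive results apart.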

Target: Potassium channel subfamily K member 9 (Homo sapiens) (UniProt Q9NPC2)
Sequence (Q9NPC2 whole entry, looked up): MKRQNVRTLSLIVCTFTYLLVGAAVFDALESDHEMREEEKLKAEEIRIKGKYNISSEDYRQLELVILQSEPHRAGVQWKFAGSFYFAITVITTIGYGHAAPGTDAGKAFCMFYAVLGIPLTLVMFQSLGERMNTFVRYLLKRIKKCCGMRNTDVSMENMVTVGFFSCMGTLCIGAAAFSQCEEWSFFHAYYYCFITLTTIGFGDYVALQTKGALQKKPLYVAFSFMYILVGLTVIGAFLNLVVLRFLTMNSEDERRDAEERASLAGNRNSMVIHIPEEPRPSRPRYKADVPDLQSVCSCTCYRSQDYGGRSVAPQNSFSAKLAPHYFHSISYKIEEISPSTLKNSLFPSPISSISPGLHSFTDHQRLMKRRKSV
Assay: blockers of human TASK-3 (KCNK9) channel – HEK293 cells, thallium flux, primary screen (AID 488922);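 on B-score: negative B-score means less thallium flux so channel inhibition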
Settings: HEK293 KCNK9, FluxOR thallium flux fluorescence, at 10 µM; active compounds read low

B-score, active:
CC1CCCN(C(C(=O)Nc2ccc(C(C)C)cc2)c2ccc3c(c2)OCO3)C1 (configuration not stated) -7.66
O=S(=O)(NC1CCCCC1N1CCN(c2ccccc2F)CC1)c1ccccc1 (configuration not stated) -7.59
CCCCn1ccnc1C(=O)c1cccc(S(=O)(=O)N2c3ccccc3CC2C)c1 (configuration not stated) -11.8
O=C(COC(=O)c1ccccc1)Nc1ccccc1Sc1ccccc1 -9.75
CN(c1ccccc1)S(=O)(=O)c1cccc(NC(=O)Cc2c(F)cccc2Cl)c1 -15.5
O=C(Nc1ccccc1[N+](=O)[O-])C1C(c2ccccc2)=C1c1ccccc1 -8.24
CCCCC(=O)Nc1ccccc1N1CCN(c2ccc(F)cc2)CC1 -13.2
COCCNc1cc(-c2ccccc2)nc2cc(-c3cccc(F)c3)nn12 -9.68
Oc1ccc(/C=N/N(Cc2ccccc2)c2ccccc2)cc1 -7.55
COc1cc(Cl)c(C)cc1NC(=O)CSc1nnc(-c2ccco2)n1CC(C)C -10
COc1ccc(C(=O)Nc2ccccc2C(=O)N/N=C/c2ccccc2OC)cc1 -13.5
Clc1ccc(COn2c(-c3ccc(Cl)cc3Cl)nc3ncccc32)cc1 -10.6
C=CCc1cc(S(=O)(=O)c2ccc(O)c(CC=C)c2)ccc1O -11.9
COc1ccc(C(CCN(Cc2ccc(OC)c(OC)c2)C(=O)CCl)c2ccccc2)cc1 (configuration not stated) -11
COc1cc(NC(=S)NCCSc2ccc(C)cc2)cc(OC)c1 -9.28
O=C(C[C@H]1C(=O)N(c2ccc(F)c(F)c2)C[C@@H]1Cc1ccccc1)Nc1ccccc1 -12.2
C=CCN(N=Nc1cccc([N+](=O)[O-])c1)c1cccc([N+](=O)[O-])c1 -11.2
CCOc1ccc(CN(Cc2ccco2)C(c2cccs2)c2nnnn2C(C)(C)C)cc1 (configuration not stated) -17
COC(=O)Cc1ccc(N(Cc2ccccc2F)S(=O)(=O)c2ccc(Br)cc2)cc1 -6.88
COc1cccc(CNc2nc(C(F)(F)F)nc3ccccc23)c1 -8.03
COc1ccc(C2Nc3ccccc3C(=O)N2c2ccc(Cl)cc2)cc1Cn1cc([N+](=O)[O-])cn1 (configuration not stated) -7.96
CCOC(=O)CSC1=C(C#N)C(c2ccco2)C(C(=O)OCc2ccccc2)=C(C)N1 (configuration not stated) -7.3

B-score, inactive:
CN(Cc1ccccn1)Cc1nc(-c2ccc(Cl)cc2)no1
COc1cccc(CNC(=O)Cn2c(=O)oc3cc(S(=O)(=O)N4CCCCC4)ccc32)c1
FC(F)(F)c1ccc2c3n(nc2c1)CCN=C3c1ccc(Cl)cc1
COc1ccc(CCn2nnnc2C(c2ccccc2)N2CCN(C)CC2)cc1OC (configuration not stated)
CCOc1ccc(OCC(=O)Nc2c3c(nn2C(C)(C)C)CS(=O)(=O)C3)cc1
CC(C)c1ccc2c(c1)c(SC(C)(C)C)c(CC(C)(C)C(=O)O)n2Cc1ccc(Cl)cc1
COc1cnc(SCc2ccc(Cl)c(Cl)c2)nc1Cl
CC(C)C[C@@H](CO)N1CCN(Cc2ccc(O)cc2)CCC1=O
COc1ccccc1C(=O)NN1C(=O)C2C3C=CC(O3)C2C1=O (configuration not stated)
CC(C)CNC(=O)C(=O)NCC(c1ccc2c(c1)OCO2)N1CCOCC1 (configuration not stated)
COC(=O)c1noc(C)c1-c1ccnn1C(=O)c1ccc(Cl)cc1
c1n[nH]c(NCc2ccc3c(c2)OCO3)n1
N#Cc1c(NCCO)ccc([N+](=O)[O-])c1NCCO
COc1ccc(C(=O)CSc2nc(C)cc(C)n2)cc1[N+](=O)[O-]
Cc1cc(=O)[nH]c(N/N=C/c2ccc3c(c2)OCCO3)n1
O=C(CN1CCN(c2nc(-c3ccccc3)cs2)CC1)NCc1ccc2c(c1)OCO2
COc1ccccc1N1N=C(c2cccs2)CC1c1ccccc1 (configuration not stated)
CC1(C)CC(=O)c2c(n(S(=O)(=O)c3ccccc3)c3ccc(NS(=O)(=O)c4ccccc4)cc23)C1
COCCNC(=S)N(Cc1cccnc1)Cc1ccc(OC)c(OC)c1
O=C(NCc1ccco1)c1ccc([N+](=O)[O-])cc1Cl
CCOC(=O)C1CCCN(S(=O)(=O)c2ccc(-n3cnnn3)c(C)c2)C1 (configuration not stated)
C=C1CCN([C@H](C(=O)NCc2cc(OC)c(OC)c(OC)c2)C(C)C)S(=O)(=O)c2ccccc21
O=S(=O)(Nc1ccccc1Br)c1cccs1
Cc1ccc(C2NC(C(=O)O)CS2)cc1 (configuration not stated)
CN(c1ccccc1)c1ccc(/C=c2\s/c(=C(/C#N)C(=O)C(C)(C)C)n(Cc3ccco3)c2=O)cc1
Cc1c(C(=O)NC2CCCCC2)oc2ccccc12
CCOC(=O)C1=C(C)N=C2c3ccccc3C(=O)C2C1c1ccc(Br)cc1 (configuration not stated)
CCC1(C)Cc2c(sc3nc(SC)nc(N)c23)CO1 (configuration not stated)
O=[N+]([O-])/C=C1\CCCCCN1
COC(=O)c1c(NC(=O)C(=O)N2CCCCC2)sc2c1CC(C)(C)OC2
COc1ccc(NC(=O)CN(C)C(=O)CC2CCCCC2)cc1
CN=C1SC(CC(=O)Nc2ccc(C(=O)O)cc2)C(=O)N1C (configuration not stated)
O=C(/C=C/c1ccccc1)Oc1coc(CSc2ncccn2)cc1=O
O=C(Nn1cnnc1)c1cc(Cl)ccc1Cl
Cc1noc(C)c1/C=N/Nc1ccc2ccccc2n1
CCc1ccc(N(CC)c2ncnc3nc[nH]c23)cc1
CC1=NN(C(=O)c2ccc(Br)cc2)C(O)(c2ccccc2)C1 (configuration not stated)
CCCCn1c(N)c(N(CC(C)C)C(=O)c2ccc(Br)o2)c(=O)[nH]c1=O
CC(C)(C)n1nnnc1C(c1ccc(Cl)cc1)N1CCSCC1 (configuration not stated)
CC1=NN(C(=O)Cc2ccc(C)cc2)C(O)(c2cccnc2)C1 (configuration not stated)
CC(C)(C)OC(=O)NNc1c2ccccc2nc2ccccc12
COc1ccc(NCCc2ccccn2)cc1
O=C(CN1CCCCCC1)NCCN1C(=O)S/C(=C\c2ccccc2Cl)C1=O
O=C(c1ccc(Cn2cc([N+](=O)[O-])cn2)o1)N1CCCC1
O=C(Nc1cccc(CCc2ccccn2)c1)c1ccc(Cl)cc1
C=CCn1c(SCC(=O)NC)nnc1C12CC3CC(CC(C3)C1)C2
CCOC(=O)C1CCc2nc3ccccc3c(=O)n21 (configuration not stated)
CCOC(=O)/C(=N\Nc1cc(Cl)ccc1Cl)N1CCN(C)CC1
C=CCn1c(SCc2ccc(C(=O)NCCO)cc2)nc2ccccc2c1=O
COc1ccccc1C(=O)Nn1cnnc1
COc1cccc(NC(=O)c2ccc(Cn3cc([N+](=O)[O-])cn3)o2)c1
Oc1ccccc1N1CCN(c2ncnc3sc(-c4ccccc4)cc23)CC1
O=C(c1ccc(F)cc1)N1CCC(C(=O)N2CCN(S(=O)(=O)c3ccccc3Br)CC2)CC1
CC(C)(C)c1ccc(C(=O)NCc2ccco2)cc1
O=c1[nH]c(/C=C/c2cccc(Br)c2)nc2ccccc12
Cc1c(OC(C)C(=O)N[C@@H](Cc2ccccc2)C(=O)O)ccc2c3c(c(=O)oc12)CCCC3 (some centres not stated)
Cc1cc(NC(=O)/C=C/C(=O)N(CC(=O)NC2CCCC2)c2ccc(F)cc2)no1
Cc1ccc(S(=O)(=O)N(C)CC(=O)NCCc2c[nH]c3ccccc23)cc1
CC(C)(C)n1nnnc1C(c1ccc(F)cc1)N1CCN(Cc2ccc3c(c2)OCO3)CC1 (configuration not stated)
COc1cc(C)nc(N2CCCC(C(=O)NCC(C)C)C2)n1 (configuration not stated)
C=CCSc1nc(Cc2ccc(Cl)cc2)nc2ccccc12
COc1ccc(NC(=O)C2CCC(CNC(=O)[C@@H]3Cc4ccccc4CN3)CC2)cc1 (some centres not stated)
COc1cnn(-c2ccc([N+](=O)[O-])cc2)c(=O)c1Cl
O=C(OCCN1CCOCC1)C1(c2ccccc2)CCCCC1
Cc1ccccc1C(=O)Nc1ccccc1Sc1ccccc1
O=C(CCl)N(Cc1cccc([N+](=O)[O-])c1)c1cccc(Cl)c1
CCC(=O)N1CCN(c2ccccc2NC(=O)COc2cccc(C)c2C)CC1
O=C(CN1C(=O)/C(=C/c2ccccc2F)Sc2ccccc21)NCc1cccnc1
CCOC(=O)N1CCN(C(=O)c2ccc3c(c2)N(Cc2ccc(C)cc2)CCS3)CC1
C[C@H](NC(=O)C1CC(=O)N(c2ccc3c(c2)OCO3)C1)C(=O)NCc1ccco1 (some centres not stated)
Cc1ccc(-c2csc(-c3c[nH]c4ccccc34)n2)cc1
C[C@@H]1O[C@@H](OC[C@H]2O[C@@H](Oc3c(-c4ccc(O)cc4)oc4cc(O)cc(O)c4c3=O)[C@H](O)[C@@H](O)[C@@H]2O)[C@H](O)[C@H](O)[C@H]1O
CCCn1c(C(O)c2cc(OC)ccc2OC)nc2ccccc21 (configuration not stated)
Cc1ccc(O)c(CNc2nc3ccccc3n2C)c1
CC(=O)Nc1ccc(S(=O)(=O)N2CCC(NC(=O)c3ccccc3)CC2)cc1
COc1cc(OC)cc(-c2cc3nc(C4CCN(C(=O)OC(C)(C)C)CC4)cc(=O)n3[nH]2)c1
Cc1nc2nc(SCC(=O)Nc3cccc(F)c3)[nH]c2cc1Br
O=C(Cc1ccccc1)NCc1ccc(F)cc1
CC(=O)Nc1ccc(OCCC[n+]2cccc(C(=O)[O-])c2)cc1
CCOC(=O)c1nnn2c3ccccc3c(=O)n(C)c12
